Test results reported in ChEMBL document CHEMBL3988442, “University of Dundee, Small-Polar-MMV Screening Library” (2021).
For part of these data: Results with a measured potency or affinity are listed apart.

Columns and labels:
Design in all cases: scale not given: direction of the effect not stated beside the values
[1] = target: Protein translocase subunit SecA (Escherichia coli (strain K12)) (UniProt P10408); test: Assay to Identify E. coli SecA ATPase Inhibitors; format: functional; settings: 30 µM
Chain of Protein translocase subunit SecA (Escherichia coli (strain K12)) (P10408 whole entry): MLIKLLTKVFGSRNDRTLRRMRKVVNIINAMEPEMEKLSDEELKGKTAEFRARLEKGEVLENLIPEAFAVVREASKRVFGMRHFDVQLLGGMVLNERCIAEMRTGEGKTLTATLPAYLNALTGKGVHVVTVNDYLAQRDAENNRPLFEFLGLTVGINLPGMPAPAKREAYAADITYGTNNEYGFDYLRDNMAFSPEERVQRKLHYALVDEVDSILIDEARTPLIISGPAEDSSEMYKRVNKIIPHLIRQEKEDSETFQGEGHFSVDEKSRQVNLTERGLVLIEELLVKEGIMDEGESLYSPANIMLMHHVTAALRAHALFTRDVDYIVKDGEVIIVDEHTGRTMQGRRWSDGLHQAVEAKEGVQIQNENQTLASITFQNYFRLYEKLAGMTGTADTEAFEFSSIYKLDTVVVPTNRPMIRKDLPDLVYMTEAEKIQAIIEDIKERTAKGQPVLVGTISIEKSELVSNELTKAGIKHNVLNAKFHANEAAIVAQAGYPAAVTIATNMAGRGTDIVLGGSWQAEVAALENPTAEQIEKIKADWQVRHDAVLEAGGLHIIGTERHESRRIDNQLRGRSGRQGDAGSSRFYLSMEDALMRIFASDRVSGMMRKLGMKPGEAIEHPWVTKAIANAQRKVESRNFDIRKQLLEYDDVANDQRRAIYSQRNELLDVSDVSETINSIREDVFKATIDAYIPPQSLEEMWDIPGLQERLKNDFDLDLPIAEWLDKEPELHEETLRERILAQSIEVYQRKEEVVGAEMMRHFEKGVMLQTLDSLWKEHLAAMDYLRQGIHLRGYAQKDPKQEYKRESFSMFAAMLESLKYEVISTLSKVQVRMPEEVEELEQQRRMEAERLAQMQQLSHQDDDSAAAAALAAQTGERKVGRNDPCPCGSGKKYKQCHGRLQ

[2] = target: T1, Ubiquitin-activating enzyme e1, putative (Leishmania donovani (strain BPK282A1)) (UniProt E9BSI1); test: Leishmania donovani Ubiquitin Activating Enzyme (LdE1); format: functional; settings: 30 µM
T1 sequence (whole entry): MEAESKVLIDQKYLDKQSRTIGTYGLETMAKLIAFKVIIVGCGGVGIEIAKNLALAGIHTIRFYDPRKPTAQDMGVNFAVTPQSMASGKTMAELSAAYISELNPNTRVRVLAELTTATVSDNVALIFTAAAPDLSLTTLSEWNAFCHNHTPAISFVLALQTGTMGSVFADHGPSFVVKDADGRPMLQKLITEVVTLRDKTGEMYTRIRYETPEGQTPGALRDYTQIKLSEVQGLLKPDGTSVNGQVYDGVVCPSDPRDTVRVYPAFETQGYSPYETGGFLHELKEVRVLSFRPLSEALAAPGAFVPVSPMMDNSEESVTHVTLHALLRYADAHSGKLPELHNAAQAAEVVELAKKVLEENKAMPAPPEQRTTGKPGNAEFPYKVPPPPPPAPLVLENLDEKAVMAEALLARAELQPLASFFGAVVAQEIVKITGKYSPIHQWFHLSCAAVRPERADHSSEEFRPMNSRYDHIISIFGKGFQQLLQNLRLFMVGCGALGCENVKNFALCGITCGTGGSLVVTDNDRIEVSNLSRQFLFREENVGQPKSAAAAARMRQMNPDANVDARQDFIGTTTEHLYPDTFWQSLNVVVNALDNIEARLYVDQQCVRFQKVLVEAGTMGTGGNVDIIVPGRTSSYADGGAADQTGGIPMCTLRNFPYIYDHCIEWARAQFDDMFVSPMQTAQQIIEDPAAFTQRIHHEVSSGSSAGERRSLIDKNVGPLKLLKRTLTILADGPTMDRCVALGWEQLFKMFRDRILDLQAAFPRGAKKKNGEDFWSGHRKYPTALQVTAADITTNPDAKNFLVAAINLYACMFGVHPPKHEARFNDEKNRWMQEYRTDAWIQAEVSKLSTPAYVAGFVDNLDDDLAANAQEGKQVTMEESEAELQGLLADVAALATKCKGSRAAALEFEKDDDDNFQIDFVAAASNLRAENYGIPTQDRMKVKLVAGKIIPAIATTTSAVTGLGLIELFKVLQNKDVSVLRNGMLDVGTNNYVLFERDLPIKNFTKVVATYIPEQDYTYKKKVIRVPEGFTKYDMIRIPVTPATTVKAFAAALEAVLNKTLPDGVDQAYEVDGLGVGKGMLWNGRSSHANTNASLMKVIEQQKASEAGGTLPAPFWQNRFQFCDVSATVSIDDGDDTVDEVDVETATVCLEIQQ

[3] = target: AMP-activated protein kinase, AMPK (Homo sapiens) (UniProt P54646+O43741+P54619+Q9UGJ0+Q9Y478+Q13131+Q9UGI9); test: AMP-dependent Kinase enzyme assay. An in vitro enzyme assay that detects ADP turnover that is directly proportional to AMPK activity. This uses naive AMPK that is activated during the assay with MK-8722; format: functional; settings: 30 µM
[4] = target: Sialic acid-binding Ig-like lectin 9 (Homo sapiens) (UniProt Q9Y336); test: Hs-Siglec9 ALPHAscreen SOP 20170721; settings: 10 µM
Chain of Sialic acid-binding Ig-like lectin 9 (Homo sapiens) (Q9Y336 whole entry): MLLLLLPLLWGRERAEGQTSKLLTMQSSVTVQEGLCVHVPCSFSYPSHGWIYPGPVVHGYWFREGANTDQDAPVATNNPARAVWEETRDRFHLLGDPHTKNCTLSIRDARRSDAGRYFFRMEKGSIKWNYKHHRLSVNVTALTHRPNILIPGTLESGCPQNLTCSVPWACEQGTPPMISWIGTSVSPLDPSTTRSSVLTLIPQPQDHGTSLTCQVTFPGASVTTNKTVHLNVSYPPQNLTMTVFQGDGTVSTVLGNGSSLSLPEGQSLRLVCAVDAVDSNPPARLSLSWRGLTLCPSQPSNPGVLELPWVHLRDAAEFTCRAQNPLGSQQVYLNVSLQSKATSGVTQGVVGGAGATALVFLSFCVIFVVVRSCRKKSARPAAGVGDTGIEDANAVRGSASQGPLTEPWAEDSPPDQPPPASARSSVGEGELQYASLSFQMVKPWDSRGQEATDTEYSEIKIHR

[5] = tested on: Trypanosoma cruzi; test: Trypanosoma cruzi phosphomannomutase and mannose-1-phosphate guanylyltransferase assay; format: functional; settings: 10 µM
[6] = target: T2, Arginase-2, mitochondrial (Homo sapiens) (UniProt P78540); test: in vitro enzyme assay to detect the production of urea directly proportional to the activity of Arginase II; format: functional; settings: 33.3 µM; also: in the data most compounds retested in dose-response had high values
T2 sequence (whole entry): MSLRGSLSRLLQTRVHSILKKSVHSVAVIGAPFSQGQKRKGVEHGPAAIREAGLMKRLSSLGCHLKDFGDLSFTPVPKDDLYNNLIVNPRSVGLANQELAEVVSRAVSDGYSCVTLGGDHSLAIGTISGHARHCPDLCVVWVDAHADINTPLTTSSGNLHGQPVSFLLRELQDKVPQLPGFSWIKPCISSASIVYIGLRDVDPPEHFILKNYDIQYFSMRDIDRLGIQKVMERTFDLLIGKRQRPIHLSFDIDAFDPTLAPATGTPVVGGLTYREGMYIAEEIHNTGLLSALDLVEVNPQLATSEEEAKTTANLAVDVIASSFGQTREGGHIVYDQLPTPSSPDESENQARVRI

[7] = target: T3, Proteasome subunit beta (Trypanosoma cruzi) (UniProt O96673); test: Trypanosoma cruzi proteasome chymotrypsin-like activity (TcProtChymo) assay.; also: in the data most compounds retested in dose-response had high values; format: functional; settings: 9.37 µM
T3 sequence (whole entry): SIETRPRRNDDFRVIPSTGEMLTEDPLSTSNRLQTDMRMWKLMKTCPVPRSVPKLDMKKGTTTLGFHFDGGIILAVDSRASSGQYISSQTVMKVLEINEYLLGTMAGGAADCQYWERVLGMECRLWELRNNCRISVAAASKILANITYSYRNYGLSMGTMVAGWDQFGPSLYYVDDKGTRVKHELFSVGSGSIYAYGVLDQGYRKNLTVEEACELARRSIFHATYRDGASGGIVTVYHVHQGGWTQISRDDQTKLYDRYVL

[8] = organism: Homo sapiens; test: To identify inhibition of the IFN signalling (Jak-Stat) pathway via expression of an eGFP reporter gene under the control of an IFN-stimulated response element (ISRE) containing MxA promoter.; format: functional; settings: 30 µM
[9] = target: T4, Tyrosyl-tRNA synthetase, putative (Trypanosoma cruzi (strain CL Brener)) (UniProt Q4DSP6); test: Trypanosoma cruzi tyrosyl tRNA synthetase (TcYRS) _High Tyrosine SOP; format: functional; settings: 30 µM; also: in the data most compounds retested in dose-response had high values
T4 sequence (whole entry): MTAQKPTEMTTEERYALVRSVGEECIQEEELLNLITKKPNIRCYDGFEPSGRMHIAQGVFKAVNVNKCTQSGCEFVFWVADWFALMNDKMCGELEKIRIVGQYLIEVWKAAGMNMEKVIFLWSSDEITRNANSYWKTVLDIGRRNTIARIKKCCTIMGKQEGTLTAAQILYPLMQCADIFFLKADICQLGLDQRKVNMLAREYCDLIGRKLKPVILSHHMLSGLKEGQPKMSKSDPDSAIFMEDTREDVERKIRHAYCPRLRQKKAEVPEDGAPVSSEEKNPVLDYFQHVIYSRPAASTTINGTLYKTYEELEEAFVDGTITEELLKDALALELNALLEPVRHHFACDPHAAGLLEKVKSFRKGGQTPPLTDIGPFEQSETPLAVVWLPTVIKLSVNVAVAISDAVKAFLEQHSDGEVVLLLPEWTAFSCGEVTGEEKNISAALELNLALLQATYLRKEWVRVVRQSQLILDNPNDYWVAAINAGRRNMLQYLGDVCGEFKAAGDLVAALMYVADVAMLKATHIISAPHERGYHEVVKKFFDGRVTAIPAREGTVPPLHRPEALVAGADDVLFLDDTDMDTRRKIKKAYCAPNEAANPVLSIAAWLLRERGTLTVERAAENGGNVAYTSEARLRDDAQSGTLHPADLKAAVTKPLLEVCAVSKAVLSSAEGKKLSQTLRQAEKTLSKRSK

[10] = target: T4, Tyrosyl-tRNA synthetase, putative (Trypanosoma cruzi (strain CL Brener)); test: Trypanosoma cruzi tyrosyl tRNA synthetase (TcYRS) SOP; format: functional; settings: 30 µM
[11] = target: Chromo domain-containing protein 1 (Saccharomyces cerevisiae (strain ATCC 204508 / S288c) (Baker's yeast)) (UniProt P32657); test: ScCHD-1 Enzyme Inhibition Assay; format: functional; settings: 30 µM; also: in the data most compounds retested in dose-response had high values
Chain of Chromo domain-containing protein 1 (Saccharomyces cerevisiae (strain ATCC 204508 / S288c) (Baker's yeast)) (P32657 whole entry, the tested form may be a part): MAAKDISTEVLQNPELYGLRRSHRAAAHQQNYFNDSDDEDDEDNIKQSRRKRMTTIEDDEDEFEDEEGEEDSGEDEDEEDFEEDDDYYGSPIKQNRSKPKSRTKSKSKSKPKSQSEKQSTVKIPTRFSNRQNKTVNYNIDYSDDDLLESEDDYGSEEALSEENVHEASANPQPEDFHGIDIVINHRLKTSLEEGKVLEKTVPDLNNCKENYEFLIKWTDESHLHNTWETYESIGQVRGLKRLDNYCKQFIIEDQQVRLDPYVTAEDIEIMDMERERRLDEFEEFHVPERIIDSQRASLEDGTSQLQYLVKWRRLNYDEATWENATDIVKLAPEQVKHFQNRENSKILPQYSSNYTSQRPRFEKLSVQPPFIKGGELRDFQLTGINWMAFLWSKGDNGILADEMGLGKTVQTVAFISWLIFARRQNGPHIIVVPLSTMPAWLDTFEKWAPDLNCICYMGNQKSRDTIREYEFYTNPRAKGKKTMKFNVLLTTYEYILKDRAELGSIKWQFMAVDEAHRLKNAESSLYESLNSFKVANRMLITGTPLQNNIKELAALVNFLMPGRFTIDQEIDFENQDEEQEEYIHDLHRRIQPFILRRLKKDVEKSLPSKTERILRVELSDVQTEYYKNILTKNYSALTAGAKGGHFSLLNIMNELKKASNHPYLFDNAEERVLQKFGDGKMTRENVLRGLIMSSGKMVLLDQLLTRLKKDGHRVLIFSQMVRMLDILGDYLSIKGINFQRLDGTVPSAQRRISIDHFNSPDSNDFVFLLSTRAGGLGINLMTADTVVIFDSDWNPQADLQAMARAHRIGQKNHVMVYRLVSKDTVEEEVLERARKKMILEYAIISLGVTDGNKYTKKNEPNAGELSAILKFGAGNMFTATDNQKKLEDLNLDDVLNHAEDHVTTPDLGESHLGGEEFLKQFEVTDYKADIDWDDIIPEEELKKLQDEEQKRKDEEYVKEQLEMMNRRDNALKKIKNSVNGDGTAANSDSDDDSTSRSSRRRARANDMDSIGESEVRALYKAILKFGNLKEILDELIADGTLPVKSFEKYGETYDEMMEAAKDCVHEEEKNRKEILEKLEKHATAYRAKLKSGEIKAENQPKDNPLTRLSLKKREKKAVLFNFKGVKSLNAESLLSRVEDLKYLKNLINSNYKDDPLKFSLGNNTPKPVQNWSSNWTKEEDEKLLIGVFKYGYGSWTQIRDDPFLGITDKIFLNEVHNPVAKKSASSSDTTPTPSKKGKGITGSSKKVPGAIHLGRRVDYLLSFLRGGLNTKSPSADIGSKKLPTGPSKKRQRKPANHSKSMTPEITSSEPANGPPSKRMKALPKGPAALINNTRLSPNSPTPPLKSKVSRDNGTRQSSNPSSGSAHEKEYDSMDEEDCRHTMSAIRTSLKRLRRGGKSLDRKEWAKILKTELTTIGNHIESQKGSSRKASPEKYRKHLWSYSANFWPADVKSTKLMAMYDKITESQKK

Compound | Percent Effect [1] [%] | Percent Effect [2] [%] | Percent Effect [3] [%] | Percent Effect [4] [%] | Percent Effect [5] [%] | Percent Effect [6] [%] | Percent Effect [7] [%] | Percent Effect [8] [%] | Percent Effect [9] [%] | Percent Effect [10] [%] | Percent Effect [11] [%]
Cc1cccc(NC2CCN(C(=O)Nc3cccc4[nH]ccc34)CC2)n1 | -6.98 | 17.7 | -19.6 | 10.2 | 6.7 | -7.22 | 3.85 | -7.19 | 4.43 | 16.5 | -8.65
CCOCC(O)CN1CCN(C(=O)CC(C)C)CC1 (stereo unspecified) | -3.57 | 16.2 | -2.25 | 3.53 | -4.62 | 0.401 | 7.39 | 12.1 | 2.46 | 11.1 | -7.14
CO[C@H]1CCN(S(=O)(=O)c2cn(C)cn2)[C@H]1Cc1cnn(C)c1 | -4.55 | 2.67 | 1.72 | 2.33 | -2.51 | -52.9 | 6.15 | 1.21 | -4.17 | -25 | -4.77
CCOc1nnc(CN(C)C2CCCN(c3cccnn3)C2)s1 (stereo unspecified) | -2.38 | 10.5 | -2.62 | -6.38 | 7.5 | -11.8 | 17.9 | -12.4 | 7.45 | 18.2 | -4.02
CCCOc1cc(CNC(=O)Nc2cccnc2N2CCCC2)ccn1 | -1.55 | -2.7 | -14.8 | 5.9 | -1.04 | 4.81 | 5.77 | 6.16 | -0.493 | 3.7 | -5.59
COc1ccc(CN2C[C@@H]3CCCO[C@@H]3[C@H](NS(C)(=O)=O)C2)cc1 | 0.295 | 13.3 | -2.32 | 4.91 | 2.9 | -48.2 | 5.13 | -24.2 | 6.25 | 25 | -6.84
CC(C)S(=O)(=O)NCC1CCCN(C(=O)c2cccnc2)C1 (stereo unspecified) | -1.12 | 11 | -1.03 | -2.93 | -3.53 | 0.455 | 21.3 | 15 | 3.23 | 10 | -3.28
CNc1cncc(C2CCCN2Cc2ccccc2OCC(=O)O)n1 (stereo unspecified) | -4.52 | -52.7 | 7.74 | 0.809 | -3.75 | -2.55 | 9.52 | 5.72 | 1.07 | 3.9 | 0.143
COc1ccc(Cl)cc1NCC(=O)NCCc1ccccn1 | -3.56 | -5.41 | -7.1 | 3.7 | -7.64 | 0.401 | 1.62 | 20.4 | 0.493 | 1.24 | 0.208
CCN1CC(C(=O)NCc2ccccc2-n2cccn2)CC1=O (stereo unspecified) | -2.49 | 13 | 0.208 | 2.02 | 2.45 | -1.05 | 15 | 11 | 5.71 | 23.5 | -8.96
CC(C)(C)c1nc(CN2CCC(c3nc4cc(Cl)ccc4o3)CC2)no1 | 0.762 | 13.5 | 3.19 | 22.6 | 7.92 | 4.76 | 7.76 | 10.2 | 2.65 | 0 | -5.62
O=C(CN1CCCCC1Cn1cncn1)NCCc1ccc(F)cc1 (stereo unspecified) | -0.868 | 15.2 | -4.02 | -10.5 | -6.89 | -2.28 | 8.27 | 37.4 | 8.37 | 11.4 | -9.46
Cc1csc(N2CCN(C(=O)Cc3ccc(C)s3)CC2)n1 | -4.68 | 10.8 | -9.36 | 4.82 | -6.89 | -5.61 | 25.2 | 15.8 | 12.3 | 11.1 | 1.36
O=C(NCCNc1cnccn1)C1CCN(C(=O)N2CCCC2)CC1 | -3.3 | 19 | -1.9 | -1.57 | -2.36 | -5.81 | 15.6 | 8.62 | -3.12 | 17.7 | -23.5
CC(C)(C)C(=O)NS(=O)(=O)c1ccc(C#N)cc1C(F)(F)F | -3.4 | 8.11 | -4.85 | 3.66 | -0.849 | 2.81 | 1.8 | 7.18 | 1.48 | 11.1 | -3.67
CCc1nc2n(n1)CC(NCc1ccnc(-c3ccccc3)n1)CC2 (stereo unspecified) | -0.451 | 0 | -2.11 | 2.45 | 6.26 | 3.6 | -4.32 | -20.9 | 3.45 | 6.17 | 0.195
O=C(NCCn1ccc(-c2ccccn2)n1)C1CC1 | -1.6 | 0 | 8.98 | 2.65 | -3.85 | 5.81 | 2.79 | 7.05 | 3.17 | 3.85 | -0.508
CCC1CN(CC(=O)N2CCC2)CCN1CCOC (stereo unspecified) | -2.71 | 13.5 | -12.7 | 13.2 | 3.49 | -8.82 | 7.03 | 1.78 | 8.37 | 28.4 | -9.71
CN(CCc1cccs1)C1CCCN(Cc2noc(C3CC3)n2)C1 (stereo unspecified) | -1.04 | 4.17 | -15.1 | -5.62 | 2.82 | 10.2 | 15.6 | -4.89 | 3.16 | 7.69 | -3.54
COc1ccc(NC(C)C(=O)N2CCN(c3ncccn3)CC2)cn1 (stereo unspecified) | -5.21 | 8.22 | -137 | -2.83 | 3.13 | 8.18 | 0.71 | -4.13 | 3.23 | 7.5 | -3.06
COc1ncccc1CNC(=O)NC1CCOc2ccccc21 (stereo unspecified) | -3.57 | 5.41 | -0.164 | 13.2 | 5.48 | 0.185 | -4.85 | 10.6 | 0 | 13.4 | -3.69
